Shiga toxin inh: Shiga toxin inhibition; Vero cells, Shiga toxin protein synthesis inhibition reporter; inhibition, % at 38.7 µM; actives 9.2% (n = 290,000); AID 2315; in the data active = inhibition mostly above about 28%, no sharp cut-off; inactive = mostly below about 43%; also: 0% is about no effect
LASV entry inh: blocks Lassa virus binding to or entry into cells | Lassa virus pseudotype entry inhibition, cell reporter | actives 1.2% (n = 300,000) | Potency, µM (top dose mostly 37.9 µM), for inactives: at the highest dose activity change, negative = inhibition, most hits filed as inhibitors; calls by dose curve; tested in HEK293 cells; also: potency is read from the fitted curve at half-maximal effect; % is scaled to controls: 0 for no effect and ±100 for the full control effect; nearly all actives have a fitted effect of over 50% in size
MARV entry inh: blocks Marburg virus binding to or entry into cells; Potency, µM (series often up to 37.8 µM), without a hit: at the top dose activity change, negative = inhibition, usual class: inhibitors; AID 540276; Marburg virus pseudotyped entry inhibition, cell reporter; actives 1.8% (n = 300,000); calls by dose curve; tested in HEK293 cells; also: potency is read from the fitted curve at half-maximal effect; % is scaled to controls: 0 for no effect and ±100 for the full control effect
Cycloheximide cs: affects cycloheximide protein synthesis inhibition readout, counter-screen; cell reporter, cycloheximide protein synthesis inhibition counterscreen; max response, %; actives 12% (n = 300,000); in the data active = max response mostly above about 13%, no sharp cut-off; inactive = mostly below about 14%; also: read at 38.3 µM for the half of the compounds with a filed dose; 0% is about no effect
Pf growth 96h: P. falciparum growth inhibition at 96 hour, primary screen for plastid delayed-death inhibitors; P. falciparum luciferase reporter growth, 96 h; Potency, µM (series often up to 28.7 µM), for the others: at the top dose activity change, negative = inhibition, hits mostly inhibitors; actives 6.9% (n = 320,000); also: potency is read from the fitted curve at half-maximal effect; % is scaled to controls: 0 for no effect and ±100 for the full control effect
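Compounds incubated with erythrocytes infected by luciferase-expressing P. falciparum (2% hematocrit, 0.05% parasitemia final) for 96 hours, 37 C in 5% CO2. Growth inhibition scored as decreased luciferase luminescence.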
Pf growth 48h: inhibits P. falciparum growth in the first generation, 48 h; Potency, µM (titrated, usually from 28.7 µM), for inactives: top-dose activity change, negative = inhibition, most hits filed as inhibitors; AID 504832; actives 5.9% (n = 310,000); P. falciparum luciferase growth in erythrocytes, 48 h; also: potency is read from the fitted curve at half-maximal effect; % is scaled to controls: 0 for no effect and ±100 for the full control effect
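Cell-based growth assay: transgenic P. falciparum expressing firefly luciferase, cultured in red cells within RPMI 1640 containing 0.5% w/v Albumax, 24 mM bicarbonate and gentamycin. A drop in luciferase activity indicates inhibition.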
* = called active by the depositor; i = inactive; ? = inconclusive; nt = not tested or not shown; [ ] = remark or other dose. A selection: hits, their analogues and other compounds. The true share with any hit is near 19%. Unless noted, calls follow the shape of the dose curve; as a rule, active = well fitted inhibition curve with a large enough effect; inconclusive = small, poorly fitted or top-dose-only effect, or another doubt; inactive = no such curve, though single readings can be large or run the other way.

SMILES	Shiga toxin inh	LASV entry inh	MARV entry inh	Cycloheximide cs	Pf growth 96h	Pf growth 48h
COc1ccc(-c2csc(=Nc3c(C)n(C)n(-c4ccccc4)c3=O)n2C(C)(C)C)cc1	4	?	-24%	0	33%	?
Cc1ccc(C(=O)Nc2ccc3ccccc3c2)cc1	-5	?	?	-3	?	132%
COC(=O)c1ccc2c(c1)C(=O)/C(=C/c1ccc(C)cc1)O2	30	17%	-1%	9	?	0%
CC(Oc1cc2oc(=O)c3c(c2cc1Cl)CCCC3)C(=O)NCC1CCC(C(=O)O)CC1 (configuration not stated)	-5	nt	nt	-1	-10%	7%
COC(=O)c1cc(S(=O)(=O)N2CCCC2=O)c(Cl)cc1Cl	-6	nt	nt	-2	10µM*	?
CCN(Cc1nc2ccccc2c(=O)[nH]1)C(=O)c1cccc(NC(=O)c2cccs2)c1	nt	-19%[46.1 µM]	-23%	nt	?	?
COc1cc(OC)c(OC)cc1CCC(C)NCCC(c1ccccc1)c1ccccc1 (configuration not stated)	-15	nt	nt	-3	2.1µM*	4.1µM*
CCOC(=O)C1CCN(C(=O)c2ccc3c(c2)sc2nc(-c4ccccc4)cn23)CC1	nt	15%[46.1 µM]	nt	nt	nt	nt
Cc1ccc(NC(=O)Cn2c(O)c(N=NC(=O)c3cc4ccccc4cc3O)c3ccccc32)cc1	-4	?	?	9	-29%	26%
O=C(NCC1CCCO1)C(=O)N/N=C/c1cc(Cl)ccc1O (configuration not stated)	1	?	?	-2	-8%	?
C[C@H](NC(=O)c1nc[nH]c1C(=O)NCCCCCNC(=O)OC(C)(C)C)c1ccccc1	nt	nt	nt	nt	5.2µM*	10µM*
Cc1ccc(NC(=O)c2ccc(CSc3nnnn3C)cc2)cc1	141*	?	-24%	37*	81%	184%
COCCN(CC(=O)Nc1cccc(C)c1C)C(=O)c1cc(S(=O)(=O)N2CCCC2)ccc1C	nt	nt	nt	nt	?	-17%
CCn1cc(C2=NOC(C(=O)Nc3cc(OC)c(Cl)cc3OC)C2)c(C)n1 (configuration not stated)	-6	-9%	-2%	-1	20%	?
O=C(CSc1ccc2nnc(-c3ccccc3)n2n1)NCC1CCCO1 (configuration not stated)	5	-1%	8%	-1	-27%	7%
CC(=O)C1=C(NC(=O)c2ccc(F)cc2)CC2C1C2(C)C (configuration not stated)	29	31%	-3%	18	?	10%
Nc1sc(-c2ccccc2)cc1C(=O)N/N=C/c1ccc(Cl)cc1	34*	2%[46.1 µM]	-2%[46.1 µM]	9	19%	-14%
CN(C)c1nc(-c2ccccn2)nnc1-c1ccccc1	-28	?	?	2	2.1µM*	nt
O=C(/C=C\c1ccccc1[N+](=O)[O-])Nc1ccccc1	52*	nt	nt	39*	1%	101%
O=C(Nc1ccc(Cc2ccncc2)cc1)c1ccc(Cl)c([N+](=O)[O-])c1	-2	-28%	0%	8.6*	?	?
CSc1ccccc1C(=O)NCC(c1ccco1)N1CCCCC1 (configuration not stated)	-6	-9%	?	-1	?	-12%
COc1ccc2ncn(-c3ccccc3)c2c1	-30	-6%	-19%	6	?	2%
CC(C)(C)c1ccc(S(=O)(=O)N2CCCC2C(=O)N2CCOCC2)cc1 (configuration not stated)	10	9%[46.1 µM]	8%[46.1 µM]	-4	2%	-16%
C/C(NC(=O)c1ccccc1)=C1/C(=O)CC2C1C2(C)C (configuration not stated)	119*	3%	?	43*	66%	44%
CC1(C)C(C(=O)N2CCN(c3ccc(Cl)cc3)CC2)C1(C)C	16	nt	nt	10	5%	-11%
SMILES	Shiga toxin inh	LASV entry inh	MARV entry inh	Cycloheximide cs	Pf growth 96h	Pf growth 48h
CCOC(=O)c1c(NC(=O)CSc2nnc(-c3cccc(C)c3)n2CC)sc(C(C)=O)c1C	-9	-25%	?	-4	-23%	11%
Cc1cc(C)cc(OCC(=O)NCC2(N3CCOCC3)CCCCC2)c1	nt	0%[46.1 µM]	27%[46.1 µM]	nt	nt	nt
CC1CCN(C(=O)COc2ccc(Nc3ccccc3)cc2)CC1	23	-5%	?	10	-2%	-1%
CCCCC(CC)CNC(=O)c1ccc2c(=O)n(CCOC)c(=O)[nH]c2c1 (configuration not stated)	2	?	2.8µM*	-7	nt	nt
O=C(CCN1C(=O)C2C3C=CC(C3)C2C1=O)NCCc1ccccc1Cl (configuration not stated)	28*	?	12%	14*	-28%	19%
c1ccc(-c2nc3c4ccccc4ccn3c2CN2CCCCC2)cc1	35	9%[46.1 µM]	?	11	?	?
COc1cccc2cc(C(=O)C3=C(O)C(=O)N(c4cc(C)on4)C3c3cccs3)oc12 (configuration not stated)	26	nt	nt	9	0%	5%
COC(=O)c1ccc(C(=O)N(C)C2CCCN(Cc3ccccc3F)C2)cc1 (configuration not stated)	-7	nt	nt	-2	0%	-13%
CCn1c(CNc2ccc(Cl)cc2)nnc1SCC#N	-9	nt	nt	-1	2.9µM*	9%
CC(=O)Nc1cccc(NC(=O)CSc2nnc(Cc3cccn3C)n2-c2ccc(C)cc2)c1	4	3%	-13%	1	4.1µM*	?
COCCNC(=S)N1CCc2cc(OC)c(OC)cc2C1c1cccs1 (configuration not stated)	-14	3%[46.1 µM]	8%[46.1 µM]	3	5.9µM*	2.9µM*
CC(=O)/C(C#N)=C1\NC(=O)C(Cc2ccccc2)S1 (configuration not stated)	16	?	2.5µM*	14	nt	0%
O=C(c1cc2c(=O)n3ccccc3nc2s1)N1CCc2ccccc2C1	13	nt	nt	11*	?	10%[5.75 µM]
COc1ccc(NC(=O)N2c3ccccc3CC2C)cc1OC (configuration not stated)	20	11%	3%	10	nt	16%
Clc1ccccc1Cn1nnc(-c2cccs2)n1	61*	6%	27%	29*	0%	114%
COc1ccc(N(C(=O)c2snc(C(N)=O)c2N)C(C(=O)NC2CCCCC2)c2ccc(C)o2)cc1 (configuration not stated)	-12	?	?	-9	-21%	8.3µM*
Cc1ccc(NC(=O)COc2coc(CN3CCN(c4ccccc4)CC3)cc2=O)cc1	nt	21%	?	nt	4.7µM*	?
Cc1cccc2c1N(C(=O)CN1C(=O)c3ccccc3C1=O)C(C)(C)c1ssc(=S)c1-2	-4	0%	?	-3	31%	?
CCCN(c1ccccc1C(=O)O)S(=O)(=O)c1ccc2c(c1)n(C)c(=O)n2C	-7	nt	nt	-4	0.83µM*	-17%
CSCC[C@H](NC(=O)N1CCn2c1nc1ccccc12)C(=O)N[C@@H](C(=O)O)c1ccccc1	-7	nt	nt	-9	28%	8%
Cc1ccc(C)c(Cn2nnc3c(=O)[nH]c(C4CCN(S(=O)(=O)c5ccc(S(=O)(=O)N(C)C)cc5)CC4)nc32)c1	-10	?	?	-3	-7%	?
CC(C)N(C(C)C)S(=O)(=O)c1ccc(N2CCc3ccccc3C2)nc1	58*	-4%	?	32*	?	?
CC(C)Cc1cc(C(=O)Nc2ccc3c(c2)OCO3)no1	72*	nt	nt	36*	30%	200%
COc1ccc(-c2noc(CNC(=O)CCCN3C(=O)[C@H]4CC=CC[C@H]4C3=O)n2)cc1	15	nt	nt	18*	-36%	6%
C#CCN[C@@H]1CCc2ccccc21	nt	nt	nt	nt	-17%	5%
CCC1=NN(C(=O)c2ccc(Br)cc2)C(O)(c2ccccc2)C1 (configuration not stated)	-9	-1%	-11%	2	45%	58%

Screens: PubChem, National Center for Advancing Translational Sciences (NCATS)
